Experimental data taken from ChEMBL document CHEMBL1961873, “Compounds: GSK PKIS; Assays: Nanosyn kinase panel” (2012).

What was measured:
[1] = target: Calcium/calmodulin-dependent protein kinase type II subunit alpha (Homo sapiens) (UniProt Q9UQM7); conditions: at 1 µM;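 further: reported value is a mean percent inhibition of CAMK2A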
[2] = target: Calcium/calmodulin-dependent protein kinase type II subunit delta (Homo sapiens) (UniProt Q13557); conditions: at 0.1 µM
[3] = target: Calcium/calmodulin-dependent protein kinase type II subunit delta (Homo sapiens) (UniProt Q13557); conditions: at 1 µM
[4] = target: T1, Calcium/calmodulin-dependent protein kinase type IV (Homo sapiens) (UniProt Q16566); conditions: at 0.1 µM
T1 sequence (whole entry): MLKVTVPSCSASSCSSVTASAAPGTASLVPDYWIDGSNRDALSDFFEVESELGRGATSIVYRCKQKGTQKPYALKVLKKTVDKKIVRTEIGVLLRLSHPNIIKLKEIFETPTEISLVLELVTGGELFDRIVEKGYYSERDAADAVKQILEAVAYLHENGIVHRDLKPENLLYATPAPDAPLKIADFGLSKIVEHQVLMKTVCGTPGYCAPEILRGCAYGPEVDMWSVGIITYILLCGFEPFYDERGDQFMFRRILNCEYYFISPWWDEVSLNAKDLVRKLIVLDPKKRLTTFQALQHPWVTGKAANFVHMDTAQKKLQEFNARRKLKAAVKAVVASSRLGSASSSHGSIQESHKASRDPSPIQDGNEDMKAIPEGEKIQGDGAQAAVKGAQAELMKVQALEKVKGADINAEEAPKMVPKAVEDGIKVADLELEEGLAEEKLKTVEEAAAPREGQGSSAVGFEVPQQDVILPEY

[5] = target: T1, Calcium/calmodulin-dependent protein kinase type IV (Homo sapiens); conditions: at 1 µM
[6] = target: T2, Serine/threonine-protein kinase Chk1 (Homo sapiens) (UniProt O14757); conditions: at 0.1 µM
T2 sequence (whole entry): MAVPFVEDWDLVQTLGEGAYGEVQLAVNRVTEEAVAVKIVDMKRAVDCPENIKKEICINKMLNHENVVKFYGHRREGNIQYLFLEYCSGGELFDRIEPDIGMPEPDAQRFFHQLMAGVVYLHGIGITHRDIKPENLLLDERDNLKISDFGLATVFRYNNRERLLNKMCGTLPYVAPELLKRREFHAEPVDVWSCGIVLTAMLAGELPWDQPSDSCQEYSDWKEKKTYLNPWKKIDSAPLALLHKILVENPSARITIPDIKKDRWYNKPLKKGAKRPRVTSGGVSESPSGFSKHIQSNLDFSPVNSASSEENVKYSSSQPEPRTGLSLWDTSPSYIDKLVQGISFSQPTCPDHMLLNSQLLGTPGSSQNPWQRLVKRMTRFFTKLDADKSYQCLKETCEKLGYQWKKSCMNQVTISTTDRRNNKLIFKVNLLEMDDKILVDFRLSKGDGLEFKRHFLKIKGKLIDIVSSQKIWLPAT

[7] = target: T2, Serine/threonine-protein kinase Chk1 (Homo sapiens); conditions: at 1 µM
[8] = target: Serine/threonine-protein kinase Chk2 (Homo sapiens) (UniProt O96017); conditions: at 0.1 µM
[9] = target: Serine/threonine-protein kinase Chk2 (Homo sapiens) (UniProt O96017); conditions: at 1 µM
[10] = target: Death-associated protein kinase 1 (Homo sapiens) (UniProt P53355); conditions: at 0.1 µM
[11] = target: Death-associated protein kinase 1 (Homo sapiens) (UniProt P53355); conditions: at 1 µM
[12] = target: T3, Serine/threonine-protein kinase DCLK2 (Homo sapiens) (UniProt Q8N568); conditions: at 0.1 µM
T3 sequence (whole entry): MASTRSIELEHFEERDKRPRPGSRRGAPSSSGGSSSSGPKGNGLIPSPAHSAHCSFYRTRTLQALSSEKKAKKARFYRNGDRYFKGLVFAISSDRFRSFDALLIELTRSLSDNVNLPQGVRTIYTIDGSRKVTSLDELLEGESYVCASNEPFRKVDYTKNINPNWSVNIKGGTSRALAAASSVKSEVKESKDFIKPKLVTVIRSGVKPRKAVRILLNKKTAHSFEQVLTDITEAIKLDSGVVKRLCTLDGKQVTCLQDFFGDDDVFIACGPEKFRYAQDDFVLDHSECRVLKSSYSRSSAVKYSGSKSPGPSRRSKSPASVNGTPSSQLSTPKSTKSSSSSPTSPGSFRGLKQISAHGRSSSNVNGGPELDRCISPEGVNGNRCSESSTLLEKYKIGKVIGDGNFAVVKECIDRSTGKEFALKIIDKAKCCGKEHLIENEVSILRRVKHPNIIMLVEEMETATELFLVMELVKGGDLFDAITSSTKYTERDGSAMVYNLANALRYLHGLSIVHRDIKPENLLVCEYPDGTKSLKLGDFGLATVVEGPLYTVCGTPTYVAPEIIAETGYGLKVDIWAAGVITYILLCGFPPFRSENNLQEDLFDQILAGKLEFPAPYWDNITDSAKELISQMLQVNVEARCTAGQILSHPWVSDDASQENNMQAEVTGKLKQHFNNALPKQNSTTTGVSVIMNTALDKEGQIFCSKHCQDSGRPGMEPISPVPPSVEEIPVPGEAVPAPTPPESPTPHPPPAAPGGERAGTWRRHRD

[13] = target: T3, Serine/threonine-protein kinase DCLK2 (Homo sapiens); conditions: at 1 µM
[14] = target: MAP kinase-activated protein kinase 2 (Homo sapiens) (UniProt P49137); conditions: at 0.1 µM
[15] = target: MAP kinase-activated protein kinase 2 (Homo sapiens) (UniProt P49137); conditions: at 1 µM
[16] = target: MAP kinase-activated protein kinase 3 (Homo sapiens) (UniProt Q16644); conditions: at 0.1 µM
[17] = target: MAP kinase-activated protein kinase 3 (Homo sapiens) (UniProt Q16644); conditions: at 1 µM
[18] = target: Serine/threonine-protein kinase MARK1 (Homo sapiens) (UniProt Q9P0L2); conditions: at 0.1 µM
[19] = target: Serine/threonine-protein kinase MARK1 (Homo sapiens) (UniProt Q9P0L2); conditions: at 1 µM
[20] = target: MAP/microtubule affinity-regulating kinase 3 (Homo sapiens) (UniProt P27448); conditions: at 0.1 µM;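 further: mean percent inhibition of MARK3 kinase activity, measured within the GSK PKIS screening panel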

Chain of MAP kinase-activated protein kinase 3 (Homo sapiens) (Q16644 whole entry, looked up): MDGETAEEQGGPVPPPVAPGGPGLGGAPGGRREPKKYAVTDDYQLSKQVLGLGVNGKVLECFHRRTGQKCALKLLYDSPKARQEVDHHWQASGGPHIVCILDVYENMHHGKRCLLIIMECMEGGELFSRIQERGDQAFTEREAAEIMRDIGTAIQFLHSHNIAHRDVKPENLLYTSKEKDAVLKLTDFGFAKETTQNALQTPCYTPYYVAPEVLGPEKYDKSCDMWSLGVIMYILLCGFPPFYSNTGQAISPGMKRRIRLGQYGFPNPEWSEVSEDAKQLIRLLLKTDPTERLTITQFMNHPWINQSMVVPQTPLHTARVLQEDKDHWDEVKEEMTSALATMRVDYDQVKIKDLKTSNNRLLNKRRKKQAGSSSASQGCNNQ
Chain of Serine/threonine-protein kinase Chk2 (Homo sapiens) (O96017 whole entry): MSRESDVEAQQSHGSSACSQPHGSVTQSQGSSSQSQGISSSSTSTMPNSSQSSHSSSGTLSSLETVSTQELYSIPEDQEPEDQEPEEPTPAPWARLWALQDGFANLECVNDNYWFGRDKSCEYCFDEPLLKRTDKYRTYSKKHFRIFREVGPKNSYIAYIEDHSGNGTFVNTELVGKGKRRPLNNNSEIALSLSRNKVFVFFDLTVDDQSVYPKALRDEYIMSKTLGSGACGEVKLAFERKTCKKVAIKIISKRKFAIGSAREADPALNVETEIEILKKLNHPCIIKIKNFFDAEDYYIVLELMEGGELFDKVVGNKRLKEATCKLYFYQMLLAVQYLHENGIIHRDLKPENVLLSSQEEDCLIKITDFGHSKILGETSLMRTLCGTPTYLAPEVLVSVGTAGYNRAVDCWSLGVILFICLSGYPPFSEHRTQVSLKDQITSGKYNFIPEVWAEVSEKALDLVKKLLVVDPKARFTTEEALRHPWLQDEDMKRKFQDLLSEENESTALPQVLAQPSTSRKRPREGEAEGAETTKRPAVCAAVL
Chain of Calcium/calmodulin-dependent protein kinase type II subunit delta (Homo sapiens) (Q13557 whole entry): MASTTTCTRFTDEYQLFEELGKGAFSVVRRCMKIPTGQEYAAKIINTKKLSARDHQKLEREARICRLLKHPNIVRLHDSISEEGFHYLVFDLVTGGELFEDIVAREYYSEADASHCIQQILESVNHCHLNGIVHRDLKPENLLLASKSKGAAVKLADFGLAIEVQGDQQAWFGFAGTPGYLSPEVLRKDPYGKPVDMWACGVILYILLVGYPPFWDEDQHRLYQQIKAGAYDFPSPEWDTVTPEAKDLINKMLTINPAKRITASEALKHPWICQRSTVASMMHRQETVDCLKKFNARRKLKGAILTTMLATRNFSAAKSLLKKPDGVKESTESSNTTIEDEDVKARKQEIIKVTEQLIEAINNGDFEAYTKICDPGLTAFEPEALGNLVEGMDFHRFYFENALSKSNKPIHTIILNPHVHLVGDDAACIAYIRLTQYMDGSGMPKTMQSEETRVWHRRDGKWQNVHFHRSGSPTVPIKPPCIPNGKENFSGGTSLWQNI
Chain of MAP kinase-activated protein kinase 2 (Homo sapiens) (P49137 whole entry, looked up): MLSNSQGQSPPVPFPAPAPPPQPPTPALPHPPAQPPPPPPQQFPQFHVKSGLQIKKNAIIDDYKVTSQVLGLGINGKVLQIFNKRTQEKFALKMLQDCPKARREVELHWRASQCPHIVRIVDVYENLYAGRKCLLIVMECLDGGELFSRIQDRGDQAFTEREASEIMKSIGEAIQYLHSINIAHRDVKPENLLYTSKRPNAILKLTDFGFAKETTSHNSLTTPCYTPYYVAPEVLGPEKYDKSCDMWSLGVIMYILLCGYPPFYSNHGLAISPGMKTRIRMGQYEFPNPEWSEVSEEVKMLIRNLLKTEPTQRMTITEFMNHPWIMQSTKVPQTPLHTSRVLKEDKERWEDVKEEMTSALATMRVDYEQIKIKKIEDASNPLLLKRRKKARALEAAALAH
Chain of Serine/threonine-protein kinase MARK1 (Homo sapiens) (Q9P0L2 whole entry, looked up): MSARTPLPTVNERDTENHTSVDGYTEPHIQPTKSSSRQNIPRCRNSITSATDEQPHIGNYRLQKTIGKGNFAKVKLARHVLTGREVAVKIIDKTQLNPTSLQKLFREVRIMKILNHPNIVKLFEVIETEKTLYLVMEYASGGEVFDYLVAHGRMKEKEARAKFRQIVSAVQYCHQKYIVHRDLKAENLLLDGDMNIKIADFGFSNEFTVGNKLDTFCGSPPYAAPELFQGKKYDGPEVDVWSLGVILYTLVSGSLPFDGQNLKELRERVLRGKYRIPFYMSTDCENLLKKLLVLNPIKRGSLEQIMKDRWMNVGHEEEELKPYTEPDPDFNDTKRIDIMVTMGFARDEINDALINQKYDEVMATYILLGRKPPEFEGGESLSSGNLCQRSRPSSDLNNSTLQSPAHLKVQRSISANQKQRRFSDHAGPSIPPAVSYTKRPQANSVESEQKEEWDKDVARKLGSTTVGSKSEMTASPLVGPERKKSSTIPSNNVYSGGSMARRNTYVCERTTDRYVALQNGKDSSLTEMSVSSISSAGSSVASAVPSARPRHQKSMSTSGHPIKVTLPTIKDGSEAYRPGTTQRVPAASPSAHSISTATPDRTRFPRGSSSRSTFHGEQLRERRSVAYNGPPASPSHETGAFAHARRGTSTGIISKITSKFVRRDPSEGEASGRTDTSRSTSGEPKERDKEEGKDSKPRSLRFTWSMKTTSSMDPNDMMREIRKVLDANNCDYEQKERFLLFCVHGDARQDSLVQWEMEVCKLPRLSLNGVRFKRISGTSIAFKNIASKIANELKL
Chain of Death-associated protein kinase 1 (Homo sapiens) (P53355 whole entry, looked up): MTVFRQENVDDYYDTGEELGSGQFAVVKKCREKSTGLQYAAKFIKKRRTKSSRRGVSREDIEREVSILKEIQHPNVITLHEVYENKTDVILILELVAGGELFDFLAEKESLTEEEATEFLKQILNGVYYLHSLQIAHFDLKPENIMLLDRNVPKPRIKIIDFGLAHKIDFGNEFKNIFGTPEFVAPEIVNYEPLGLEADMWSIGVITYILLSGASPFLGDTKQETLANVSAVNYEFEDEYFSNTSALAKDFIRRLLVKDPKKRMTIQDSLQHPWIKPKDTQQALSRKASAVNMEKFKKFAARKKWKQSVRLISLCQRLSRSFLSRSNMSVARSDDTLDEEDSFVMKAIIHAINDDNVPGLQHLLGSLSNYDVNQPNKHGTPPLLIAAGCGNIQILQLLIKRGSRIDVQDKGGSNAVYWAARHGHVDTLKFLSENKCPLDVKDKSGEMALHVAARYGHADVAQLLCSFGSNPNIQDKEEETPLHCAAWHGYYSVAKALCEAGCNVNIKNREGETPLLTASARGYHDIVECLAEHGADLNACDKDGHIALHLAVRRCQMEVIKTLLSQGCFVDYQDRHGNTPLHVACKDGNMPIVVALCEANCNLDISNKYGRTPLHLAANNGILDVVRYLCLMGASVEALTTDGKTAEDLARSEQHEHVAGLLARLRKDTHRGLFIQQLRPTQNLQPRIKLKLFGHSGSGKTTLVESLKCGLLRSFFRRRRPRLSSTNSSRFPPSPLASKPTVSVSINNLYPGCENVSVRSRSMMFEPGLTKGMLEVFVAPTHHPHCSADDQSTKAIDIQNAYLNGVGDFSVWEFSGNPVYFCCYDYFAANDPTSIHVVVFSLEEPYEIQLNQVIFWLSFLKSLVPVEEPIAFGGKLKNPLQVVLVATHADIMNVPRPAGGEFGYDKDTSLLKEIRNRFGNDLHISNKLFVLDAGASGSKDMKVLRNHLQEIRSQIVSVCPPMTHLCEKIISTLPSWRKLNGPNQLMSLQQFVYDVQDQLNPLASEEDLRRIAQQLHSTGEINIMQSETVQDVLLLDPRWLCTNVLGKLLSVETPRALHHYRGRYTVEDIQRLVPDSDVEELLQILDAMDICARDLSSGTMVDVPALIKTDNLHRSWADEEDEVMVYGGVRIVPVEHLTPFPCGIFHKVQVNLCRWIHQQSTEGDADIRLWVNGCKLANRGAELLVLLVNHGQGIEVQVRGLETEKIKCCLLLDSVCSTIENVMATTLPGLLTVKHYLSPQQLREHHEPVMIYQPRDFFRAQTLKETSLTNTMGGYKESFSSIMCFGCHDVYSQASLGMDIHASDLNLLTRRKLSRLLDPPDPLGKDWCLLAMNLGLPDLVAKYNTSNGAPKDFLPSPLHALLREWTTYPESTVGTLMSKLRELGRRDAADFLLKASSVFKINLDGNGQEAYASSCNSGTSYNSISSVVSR
Chain of Calcium/calmodulin-dependent protein kinase type II subunit alpha (Homo sapiens) (Q9UQM7 whole entry): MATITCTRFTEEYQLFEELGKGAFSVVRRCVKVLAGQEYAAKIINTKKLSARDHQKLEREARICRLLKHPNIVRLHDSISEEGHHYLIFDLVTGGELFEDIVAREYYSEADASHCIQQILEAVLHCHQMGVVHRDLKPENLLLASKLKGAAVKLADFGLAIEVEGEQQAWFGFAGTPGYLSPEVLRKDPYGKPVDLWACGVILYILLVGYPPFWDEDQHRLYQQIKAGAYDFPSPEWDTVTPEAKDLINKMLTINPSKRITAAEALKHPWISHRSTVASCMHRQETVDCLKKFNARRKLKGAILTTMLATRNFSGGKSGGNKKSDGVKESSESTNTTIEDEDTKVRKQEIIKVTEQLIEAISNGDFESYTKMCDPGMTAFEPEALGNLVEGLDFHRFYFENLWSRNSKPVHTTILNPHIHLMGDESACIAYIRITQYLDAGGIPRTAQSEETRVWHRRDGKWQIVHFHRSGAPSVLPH

SMILES | inhibition [1] [%] | inhibition [2] [%] | inhibition [3] [%] | inhibition [4] [%] | inhibition [5] [%] | inhibition [6] [%] | inhibition [7] [%] | inhibition [8] [%] | inhibition [9] [%] | inhibition [10] [%] | inhibition [11] [%] | inhibition [12] [%] | inhibition [13] [%] | inhibition [14] [%] | inhibition [15] [%] | inhibition [16] [%] | inhibition [17] [%] | inhibition [18] [%] | inhibition [19] [%] | inhibition [20] [%]
[O-][S+]1CCN(Cc2ccc(-c3ccc4ncnc(Nc5ccc(OCc6cccc(F)c6)c(Cl)c5)c4c3)o2)CC1 | 0.16 | 2.62 | 3.95 | 0.28 | 2.28 | 7.38 | 10.6 | 1.91 | 3.16 | 6.57 | 6.25 | 0.51 | 2.24 | 1.68 | 1.59 | 7.01 | 7.37 | 4.1 | 3.65 | 3.31
COc1ccc(-c2cc(-c3c[nH]nc3-c3ccccn3)ccn2)cc1 | 6.7 | 3.82 | 3.97 | -2.15 | -3.38 | 3.08 | 6.57 | 3.42 | 4.49 | 5.21 | 6.22 | 2.08 | 0.82 | 2.82 | 2.73 | 6.42 | 14 | 5.2 | 7.25 | 5.15
O=C(Nc1n[nH]c2cc(-c3ccc(F)cc3)ccc12)C1CC1 | 5.83 | 2.59 | 3.77 | -0.12 | 1.07 | 8.27 | 10.8 | 6.26 | 6.67 | 9.31 | 9.97 | 1.56 | 0.81 | 4.23 | 4.01 | 9.47 | 8.99 | 3.81 | 5.7 | 2.03
N#Cc1c(NC(=O)CN2CCOCC2)sc2c1CCCC2 | 4.63 | 3.07 | 5.65 | -1.76 | -1.41 | 1.74 | 5.06 | 1.85 | 4.14 | 5.34 | 5.97 | 2.25 | 1.22 | 2.32 | 2 | 3.68 | 5.44 | 4.32 | 6.04 | 4.14
CCNC(=O)O[C@H]1CN[C@H](C#Cc2cc3ncnc(Nc4ccc(OCc5cccc(F)c5)c(Cl)c4)c3s2)C1 | 3.02 | 3.6 | 4.34 | 2.5 | 2.5 | 3.99 | 2.84 | 2.23 | 2.55 | 3.17 | 3.45 | 1.18 | 2.85 | 1.55 | 1.53 | 2.87 | 2.32 | 1.89 | 2.65 | 2.76
Nc1nc(-c2cccc(Cl)c2)c(-c2ccc3ncccc3n2)s1 | 2.48 | 2.83 | 3.46 | -2.8 | -4.36 | 9.85 | 12.6 | 10.1 | 12.7 | 12 | 15.4 | 1.69 | 1.16 | 4.89 | 6.05 | 13.6 | 23.9 | 5.51 | 4.17 | 2.28
COC(=O)c1sc(-n2cnc3cc(OC)c(OC)cc32)cc1OCc1ccccc1C(F)(F)F | 5.27 | 4.25 | 11.3 | 1.9 | 11.2 | 1.72 | 2.67 | 3.73 | 4.65 | 0.08 | 1.94 | 2.16 | 0.62 | 1.81 | 1.73 | 4.86 | 5.46 | 2.71 | 6.82 | 2.38
CCOc1ccc2c(-c3ccnc(Nc4cccc(C(F)(F)F)c4)n3)cnn2n1 | -2.29 | 2.41 | 0.44 | 1.94 | -1 | 3.49 | 3.51 | 1.55 | 1.92 | 3.1 | 1.54 | 1.21 | 3.6 | 0.79 | -0.24 | 2.73 | 1.86 | 2.43 | 3.98 | 1.6
Cc1cccc(Nc2ncc(-c3ccccc3)o2)c1 | 7.1 | 4.42 | 6.85 | 1.87 | 4.2 | 4.59 | 6.26 | 3.02 | 6.44 | 5.26 | 3.39 | -0.51 | 1.2 | 1.15 | 3.82 | 3.13 | 4.32 | 2.41 | 8.07 | 3.98
CS(=O)(=O)CCNCc1ccc(-c2ccc3ncnc(Nc4ccc(OCc5ccccc5)c(C(F)(F)F)c4)c3c2)o1 | -1.78 | 1.83 | 1.77 | -0.46 | -1.2 | 8.46 | 10.8 | 7.47 | 7.84 | 12.8 | 10.9 | 7.37 | 2.23 | 4.99 | 3.73 | 8.97 | 10.7 | 2.72 | 4.11 | 3.87
CC1=C(C(=O)Nc2cc(Cl)c3[nH]ncc3c2)C(c2ccc(C(F)(F)F)cc2)CC(=O)N1 (stereo not given) | 1.21 | 1.82 | 4.42 | -0.37 | 0.15 | 8.32 | 11.4 | 6.46 | 7.48 | 9.05 | 10 | 3.55 | 2.36 | 4.51 | 4.3 | 9.27 | 9.12 | 3.77 | 6.87 | 3.36
CCCN(CCS(C)(=O)=O)Cc1ccc(-c2ccc3ncnc(Nc4ccc(OCc5cccc(F)c5)c(Cl)c4)c3c2)o1 | 0.76 | 1.58 | 1.84 | 1.01 | 2.17 | 7.57 | 6.58 | 5.44 | 6.1 | 8.24 | 8.65 | 0.95 | 0.44 | 3.34 | 3.18 | 7.91 | 7.63 | 0.08 | 0.29 | -1.25
CN1CCC(n2cnc(-c3ccc(F)cc3)c2-c2ccnc(Nc3ccccc3)n2)CC1 | 1.68 | 0.53 | 2.35 | 0.11 | 1.45 | -0.4 | 1.3 | 1.2 | 2.71 | 2.63 | 2.54 | 0.09 | -4.09 | 1 | 0.41 | 34.8 | 36.9 | 1.99 | 4.86 | 3.17
